Results from PubChem BioAssay (Tox21).
Where “and” joins values, the source holds several entries; their conditions need not be identical. Equal entries are not always repeated. Results filed as inconclusive are left out. Calls of active or inactive are those of the source. Unless noted, calls come from the whole dose curve; as a rule, active = well fitted curve in the direction sought with a large enough effect in the repeat runs; inconclusive = weak or mixed curves; inactive = no such curve, though single readings can be large; an effect the other way counts as inactive or inconclusive.

Tests used:
[1] = qHTS assay for small molecules that induce genotoxicity in human embryonic kidney cells expressing luciferase-tagged ATAD5 (AID 651632); note: nearly all actives have a fitted effect of over 15% in size; note: potency is the fitted concentration of half-maximal effect
Method in brief: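 Quantitative HTS in HEK293T expressing luciferase-tagged ATAD5, whose levels rise upon DNA damage. Exposure ran 16 hr at 37C and 5% CO2, with luminescence read 30 min after Amplite addition at room temperature.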

[2] = qHTS assay for small molecule agonists of the p53 signaling pathway - cell viability (AID 651633; calls by dose curve;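 note: p53RE-bla HCT reporter cells with a stable beta-lactamase p53 reporter; series mostly up to about 83 µM; nearly all actives have a fitted effect of over 30% in size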)
Method in brief: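 Viability counter-read: CellTiter-Glo luminescence (30 min, room temperature) in the same p53RE-bla plates. These plates had been exposed to compounds for 16 h at 37 C.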

[3] = qHTS assay for small molecules that induce genotoxicity in human embryonic kidney cells expressing luciferase-tagged ATAD5 - cell viability (AID 651634; calls by dose curve; note: nearly all actives have a fitted effect of over 25% in size; note: potency is the fitted concentration of half-maximal effect)
Method in brief: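 After 15.5 hr incubation with compound at 37C, 5% CO2, HEK293T ATAD5-luciferase cells received CellTiter-Fluor reagent; fluorescence intensity was quantified following 30 min at 37C.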

[4] = qHTS assay for small molecule disruptors of the mitochondrial membrane potential - cell viability (AID 720634; calls by dose curve;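 note: human HepG2 liver cancer cells; series mostly up to about 83 µM; nearly all actives have a fitted effect of over 20% in size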)
Method in brief: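 ATP-based luminescent viability readout (CellTiter-Glo, 30 min, room temperature) in HepG2 cells multiplexed with the m-MPI membrane potential dye; compound exposure lasted 1 hr at 37 C.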

[5] = qHTS assay for small molecule disruptors of the mitochondrial membrane potential (AID 720635); note: potency is the fitted concentration of half-maximal effect
Method in brief: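 Mitochondrial membrane potential tracked with Mito-MPS dye, red aggregates (ex 540/em 590 nm) against green monomers (ex 490/em 535 nm). Compound treatment 1 hr at 37C, dye 30 min in HepG2.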

[6] = qHTS assay to test for compound auto fluorescence at 590 nm (red) in HepG2 cells (AID 720674)
Method in brief: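 1 hr compound incubation on HepG2 cells, 37 C, 5% CO2; plate read ex 540 nm / em 590 nm; intensities reported as Rose Bengal sodium equivalents.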

[7] = qHTS assay to test for compound auto fluorescence at 535 nm (green) in HepG2 cells (AID 720675)
[8] = qHTS assay to test for compound auto fluorescence at 460 nm (blue) in HEK293 cells (AID 720678)
Method in brief: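 Blue-channel (Ex/Em 405/460 nm) intensity measured in HEK293 cultures after overnight compound exposure at 37C; signal expressed relative to triamterene. Cells plated 2,000 per well in 10% dialyzed FBS medium and allowed 4-5 hr to attach.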

[9] = qHTS assay to test for compound auto fluorescence at 590 nm (red) in HEK293 cells (AID 720679)
Method in brief: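 Red-channel autofluorescence (Ex/Em 540/590 nm; Rose Bengal sodium reference) was measured after overnight 37C, 5% CO2 exposure of attached HEK293 cells, 2,000 per well in medium with 10% dialyzed FBS.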

[10] = qHTS assay to test for compound auto fluorescence at 535 nm (green) in HEK293 cells (AID 720680)
[11] = qHTS assay to test for compound auto fluorescence at 460 nm (blue) in HEK293 cell free culture (AID 720681)
Method in brief: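 Blue fluorescence (Ex 405/Em 460 nm, triamterene-equivalent) was read immediately after pin transfer of compound or DMSO into medium (DMEM, 10% FBS) without cells.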

[12] = qHTS assay to test for compound auto fluorescence at 535 nm (green) in HEK293 cell free culture (AID 720682)
Method in brief: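 Cell-free medium (DMEM, 10% FBS) receives compound or DMSO by pintool. Plate read directly at Ex 485/Em 535 nm. Signal converted to fluorescein equivalency.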

[13] = qHTS assay to test for compound auto fluorescence at 590 nm (red) in HEK293 cell free culture (AID 720683)
Method in brief: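 Red-channel autofluorescence of compounds in culture medium (DMEM, 10% FBS), no cells, measured at 540/590 nm. Rose Bengal sodium is the reference fluorophore for equivalence.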

[14] = qHTS assay to test for compound auto fluorescence at 590 nm (red) in HepG2 cell free culture (AID 720684)
Method in brief: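 Cell-free; medium MEM + 10% FBS; compound or DMSO added by pintool; read Ex 540/Em 590 nm; Rose Bengal sodium as red reference fluorophore.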

[15] = qHTS assay to test for compound auto fluorescence at 460 nm (blue) in HepG2 cell free culture (AID 720685)
Method in brief: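 Cell-free plates of MEM plus 10% FBS received 23 nL compound or DMSO vehicle; blue-channel (405/460 nm) intensity scored against triamterene as reference fluorophore.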

[16] = qHTS assay to test for compound auto fluorescence at 535 nm (green) in HepG2 cell free culture (AID 720686)
[17] = qHTS assay to test for compound auto fluorescence at 460 nm (blue) in HepG2 cells (AID 720687)
Method in brief: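 Blue-channel autofluorescence (Ex/Em 405/460 nm, triamterene-equivalent) was measured after 1 hr compound exposure at 37 C, 5% CO2. Cells were HepG2, plated overnight at 37 C in MEM plus 10% FBS.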

[18] = target: Glucocorticoid receptor (Homo sapiens) (UniProt P04150); assay: qHTS assay to identify small molecule agonists of the glucocorticoid receptor (GR) signaling pathway (AID 720691; active = well fitted activation curve with a large enough effect in the signal ratio in the repeat runs, not every such curve was filed as active; the % refers to the signal ratio)
Glucocorticoid receptor (Homo sapiens), sequence (P04150 whole entry, looked up): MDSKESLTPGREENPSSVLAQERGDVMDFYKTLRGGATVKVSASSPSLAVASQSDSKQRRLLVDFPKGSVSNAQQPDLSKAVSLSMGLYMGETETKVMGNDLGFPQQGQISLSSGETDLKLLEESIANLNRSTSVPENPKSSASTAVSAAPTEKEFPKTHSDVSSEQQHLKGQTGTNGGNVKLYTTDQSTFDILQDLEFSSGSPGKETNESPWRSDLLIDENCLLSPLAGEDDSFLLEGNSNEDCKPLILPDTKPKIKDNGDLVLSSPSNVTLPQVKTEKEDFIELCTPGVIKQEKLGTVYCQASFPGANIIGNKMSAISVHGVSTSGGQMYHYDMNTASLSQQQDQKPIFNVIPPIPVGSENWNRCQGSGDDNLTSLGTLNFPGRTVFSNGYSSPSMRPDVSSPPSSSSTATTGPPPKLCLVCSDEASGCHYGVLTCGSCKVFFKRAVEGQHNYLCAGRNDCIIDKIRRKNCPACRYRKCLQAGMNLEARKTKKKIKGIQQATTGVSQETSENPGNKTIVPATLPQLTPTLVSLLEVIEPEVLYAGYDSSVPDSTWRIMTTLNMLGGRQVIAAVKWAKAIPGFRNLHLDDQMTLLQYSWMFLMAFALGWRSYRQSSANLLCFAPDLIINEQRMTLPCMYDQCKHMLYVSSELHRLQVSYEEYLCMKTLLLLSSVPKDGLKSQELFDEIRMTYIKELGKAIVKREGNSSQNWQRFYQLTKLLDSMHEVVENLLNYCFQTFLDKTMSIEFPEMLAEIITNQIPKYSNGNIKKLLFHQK
Method in brief: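 Cells: GR-bla HeLa, endogenous GR with stably integrated GRE-beta-lactamase reporter. Treatment 18 h, 37 C, compounds delivered in DMSO. Detection via LiveBLAzer B/G FRET substrate, 2 h RT, fluorescence intensity.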

[19] = target: Glucocorticoid receptor (Homo sapiens) (UniProt P04150); assay: qHTS assay to identify small molecule antagonists of the glucocorticoid receptor (GR) signaling pathway (AID 720692; active = well fitted inhibition curve with a large enough effect in the signal ratio in the repeat runs, not every such curve was filed as active; the % refers to the signal ratio)
Method in brief: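 Quantitative HTS in antagonist format: HeLa cells expressing endogenous GR and a stably integrated GRE-bla reporter, stimulated with 5 nM dexamethasone (final) alongside test compounds for 18 h.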

Measured: Potency

O=C(OCc1ccccc1)c1ccccc1
inactive: [1] | [2] | [3] | [4] | [5] | [6] | [7] | [8] | [9] | [10] | [11] | [12] | [13] | [14] | [15] | [16] | [17] | [18] | [19]

COc1cc2c(c(OC)c1OC)-c1ccc(OC)c(=O)cc1[C@@H](NC(C)=O)CC2
active: [1] 266 nM and 48 nM and 54.5 nM | [3] 335 nM and 9.6 nM and 7.7 nM | [5] 3.35 µM and 1.52 µM and 1.37 µM
inactive: [2] | [4] | [6] | [7] | [8] | [9] | [10] | [11] | [12] | [13] | [15] | [16] | [17] | [18]

CN/C(=C\[N+](=O)[O-])NCCSCc1ccc(CN(C)C)o1
inactive: [1] | [2] | [4] | [5] | [6] | [7] | [8] | [9] | [10] | [11] | [12] | [13] | [15] | [16] | [17] | [18] | [19]

NC(=O)NO
inactive: [1] | [2] | [3] | [4] | [5] | [6] | [7] | [8] | [9] | [10] | [11] | [12] | [13] | [14] | [15] | [16] | [17] | [18] | [19]

COC(=O)C1CCC(C(=O)OC)CC1 (centres undefined)
inactive: [2] | [3] | [4] | [5] | [6] | [7] | [8] | [9] | [10] | [11] | [12] | [13] | [14] | [15] | [16] | [17]

Nc1ccc(N=Nc2ccccc2)c(N)n1
active: [1] 11.9 µM and 8.68 µM and 9.69 µM | [3] 23.7 µM and 54.8 µM | [5] 10.6 µM and 30.8 µM and 19.3 µM
inactive: [2] | [4] | [6] | [7] | [8] | [9] | [10] | [11] | [12] | [13] | [15] | [16] | [17]

C=C(C)C(N)=O
inactive: [1] | [2] | [3] | [4] | [5] | [6] | [7] | [8] | [9] | [10] | [11] | [12] | [13] | [15] | [16] | [17]

CN(C)Cc1cc(CN(C)C)c(O)c(CN(C)C)c1
inactive: [1] | [2] | [3] | [4] | [5] | [6] | [7] | [8] | [9] | [10] | [11] | [12] | [13] | [15] | [16] | [17] | [18] | [19]

Cc1cccc(Nc2cc(Cl)nc(SCC(=O)O)n2)c1C
inactive: [1] | [2] | [3] | [4] | [5] | [6] | [7] | [8] | [9] | [10] | [11] | [12] | [13] | [14] | [15] | [16] | [17] | [18] | [19]

CCN(CC)CCOC(=O)c1ccc(N)cc1
inactive: [1] | [2] | [3] | [4] | [6] | [7] | [8] | [9] | [10] | [11] | [12] | [13] | [14] | [15] | [16] | [17]

NC(=O)OCC(COC(N)=O)c1ccccc1
inactive: [1] | [2] | [3] | [4] | [5] | [6] | [7] | [8] | [9] | [10] | [11] | [12] | [13] | [14] | [15] | [16] | [17] | [18] | [19]

CCCCOCCOCCSC#N
inactive: [1] | [2] | [3] | [4] | [5] | [6] | [7] | [8] | [9] | [10] | [11] | [12] | [13] | [14] | [15] | [16] | [17] | [18] | [19]

CC1=NN(c2ccccc2)C(=O)C1
active: [5] 11.9 µM and 61.5 µM
inactive: [1] | [2] | [3] | [4] | [6] | [7] | [8] | [9] | [10] | [11] | [12] | [13] | [14] | [15] | [16] | [17] | [18] | [19]

Cc1c(N(C)C)c(=O)n(-c2ccccc2)n1C
inactive: [1] | [2] | [3] | [4] | [5] | [6] | [7] | [8] | [9] | [10] | [11] | [12] | [13] | [14] | [15] | [16] | [17] | [18] | [19]

O=C(O)CN(CC(=O)O)CC(=O)O
inactive: [1] | [2] | [3] | [6] | [7] | [8] | [9] | [10] | [11] | [12] | [13] | [15] | [16] | [17] | [18] | [19]

Cn1cnc2c1c(=O)[nH]c(=O)n2C
inactive: [1] | [2] | [3] | [4] | [5] | [6] | [7] | [8] | [9] | [10] | [11] | [12] | [13] | [14] | [15] | [16] | [17] | [18] | [19]
